Gli-Sufu antag = Gli-Sufu pathway antagonism. Sufu-KO-LIGHT fibroblasts, Gli luciferase reporter luminescence. 0.74% of 340,000 active. inhibition, % at 5 µM. AID 588413;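 active = inhibition above about 55%, limit read from the data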;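 also: 0% = DMSO-treated cells and 100% = wells with medium but no cells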
NR2F2 inh = NR2F2 (human) inhibition, primary screen | inhibition, % at 8.6 µM | HEK293T NGFI-A luciferase reporter, luminescence | 0.7% of 370,000 active;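 active = inhibition above a per-plate cutoff, mean inhibition of test wells between control levels plus 3 SD, cut at about 38% in these data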;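 also: cells cotransfected with COUP-TFII expression vector driving the NGFI-A reporter; 0% = median of COUP-TF2 test wells and 100% = reporter-only cells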
GalR3 antag = human GalR3 antagonism | HEK293 GalR3-CNG cAMP membrane potential fluorescence; galR3 body fused to GalR1 C-terminus | inhibition, % at 3 µM | 0.44% of 360,000 active | AID 651719;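 active = inhibition above the screen-wide average plus 3 SD, cut at about 13% in these data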;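 also: forskolin and galanin both at EC90 stimulate the cells; cAMP rise reported by CNG channel membrane potential dye signal; 0% = forskolin plus galanin with DMSO and 100% = forskolin alone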
Target sequence (O60755 1-299 limits assumed): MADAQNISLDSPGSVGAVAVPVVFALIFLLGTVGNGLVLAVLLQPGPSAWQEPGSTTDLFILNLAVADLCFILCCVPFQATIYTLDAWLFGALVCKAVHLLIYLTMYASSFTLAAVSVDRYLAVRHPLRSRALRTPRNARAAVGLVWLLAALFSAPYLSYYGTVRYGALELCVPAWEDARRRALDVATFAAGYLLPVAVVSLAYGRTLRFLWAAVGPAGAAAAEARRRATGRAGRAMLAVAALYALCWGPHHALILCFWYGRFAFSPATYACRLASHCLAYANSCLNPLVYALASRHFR
Cardio protect = protects H9c2 cardiomyocytes from peroxide injury | 0.63% of 360,000 active | H2O2 injury protection, ATPLite, 2 h | protection from H2O2 cell death, % at 20 µM;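 active = compounds giving at least 50% protection of heart cells from peroxide-induced death in the single-dose screen, raw or plate-pattern-corrected value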;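 also: 0% = DMSO wells with peroxide and 100% = DMSO wells without peroxide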
FXN GAA850 act = frataxin GAA850 promoter activation; HEK293 lucGAA850 FXN promoter luciferase reporter, 24 h; percent of 10 µM SAHA response; 0.56% of 360,000 active; activation, % at 6 µM; AID 540364;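 active = activation above the average of all compounds screened plus 3 SD, cutoff fixed separately per campaign, cut at about 7.5% in these data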;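 also: 0% = DMSO wells and 100% = 10 µM SAHA wells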
SMARCA2 activ = SMARCA2 function activation, primary screen | MG213 cells, MMTV-luciferase reporter, dexamethasone, overnight | AID 652017 | 1% of 370,000 active | activation, % at 9.1 µM; in the data active = activation above about 7.8%;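 also: 0% = vehicle wells and 100% = reference activator wells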
* marks the source's active call; other numbers are inactive results; . = no result given. Hits are enriched below; roughly 3.4% of the tested compounds scored in any of these assays.

SMILES	Gli-Sufu antag	NR2F2 inh	GalR3 antag	Cardio protect	FXN GAA850 act	SMARCA2 activ
O=C(CN1CCN(Cc2ccccc2)CC1)Nc1ccc([N+](=O)[O-])cc1C(=O)Nc1ccccc1F	24	1	-2	51*	-8	4
NC(=O)c1nsc(C(=O)N(Cc2ccco2)C(C(=O)NCc2ccccc2)c2ccc(O)cc2)c1N (stereo not drawn)	3	-5	-7	58*	-5	-1
CC(C)(C)C1CCC(=NNC(=O)c2ccccc2-n2cccc2)CC1 (stereo not drawn)	-4	-22	-3	17	3	11*
COc1cc(-c2cnc3c(NC=O)cc(-c4cccc(NC(C)=O)c4)cn23)cc(OC)c1OC	.	-78	-2	54*	-6	3
Nc1ncc(-c2ccccc2)n1CC1CCCO1 (stereo not drawn)	4	6	-3	62*	0	1
COc1ccc(C(=O)C=CNNC(=O)c2ccc(Cl)cc2)cc1	1	-16	-4	43	1	0
COC(=O)[C@@]12CCCCC3=C1N(CCC3)C(=O)[C@H]2CC(=O)NCCCCc1ccccc1	.	-6	.	.	.	-3
COc1ccc2c(c1)-c1c(ssc1=S)C(C)(C)N2C(=O)CSC1=NCCS1	11	52*	-8	12	-5	-2
CCOC(=O)c1ccccc1NC(=O)CSc1ccc(-c2ccccn2)nn1	6	-2	-2	57*	-1	0
COc1cc(-c2cc(C(=O)Nc3cccc(C(C)=O)c3)c3ccccc3n2)cc(OC)c1OC	2	4	-1	55*	-8	1
COc1ccc(-c2oc(=O)c3cc(OC)c(OC)cc3c2C#CCCO)cc1	11	-48	-3	66*	-10	-1
N#C/C(=C\c1ccc(O)c(O)c1)C(=O)NCCCc1ccccc1	13	-6	-2	89*	7	1
Cc1ccc2c(C)nc(Nc3nc(CSc4nc5ccccc5[nH]4)cc(=O)[nH]3)nc2c1	23	0	-2	69*	-16	-5
Cc1ccc(S(=O)(=O)N2C[C@H]3C(=O)C[C@@H](c4ccccc4F)N(S(=O)(=O)c4ccc(C)cc4)[C@H]3C[C@H]2c2ccccc2F)cc1	.	15	4	4	.	-4
COc1cc(NC(=O)COc2cccc(OC)c2)cc(OC)c1	-7	-17	2	-4	0	-1
COCCn1c(=NC(=O)c2nc3ccccc3s2)sc2cc(S(C)(=O)=O)ccc21	18	10	-1	58*	1	-1
COc1cccc(C(=O)NN/C(C)=C/C(=O)C(F)(F)C(F)(F)C(F)(F)F)c1	-46	-31	-10	-2	0	9.5*
O=C(O)c1cc(N=Nc2c(O)ccc3ccccc23)cc(C(=O)O)c1	-3	-20	-4	-3	1	-1
COC(=O)N1C(=O)[C@@](c2ccccc2)(C2CCCC2)N1C(=O)OC	-9	.	.	-10	0	.
COc1ccc(/C=C(\C#N)C(=O)NCCc2ccccc2)cc1OCc1ccccc1	13	14	-4	14	1	-3
Cn1c(=O)n(Cc2ccc(F)cc2)c(=O)c2c1nc1n2CCCN1Cc1ccccc1	23	14	2	26	0	-1
COC(=O)c1ccc(N2CCC(c3cc(-c4ccc(OC)cc4)n[nH]3)CC2)c([N+](=O)[O-])c1	5	11	-6	-1	6	-6
COc1ccc(C(=O)COC(=O)Cn2[nH]c(=O)c3ccccc3c2=O)c(OC)c1	-9	-11	-5	62*	1	-2
C#CC(=O)N(c1ccc(OC)c(OC)c1)C(C(=O)NC1CCCC1)c1cccs1 (stereo not drawn)	70*	-29	-5	-20	-20	-12
CCOCCN1CCN(c2c(C)c(C)nc3cc(-c4cc(OC)cc(OC)c4)nn23)CC1	21	5	-1	41	-1	5
SMILES	Gli-Sufu antag	NR2F2 inh	GalR3 antag	Cardio protect	FXN GAA850 act	SMARCA2 activ
O=C(CSc1ccccc1)Nc1nccs1	-13	-6	-5	0	3	0
Cc1[nH]n(-c2ccccc2)c(=O)c1/C=N/O	-4	-8	-2	3	1	-1
COC(=O)[C@]12C[C@H](CC(=O)N3CCCC3)C(=O)N(Cc3ccc(Cl)cc3Cl)C1=C[C@H](C(C)(C)C)O[C@@H]2C	.	8	.	.	.	-3
CSc1nc2sc3c(c2c(=O)[nH]1)CCC3	-7	-20	2	52*	3	-2
Cc1cc(SCC(=O)c2ccc(O)c(O)c2)nc2ccccc12	-2	-3	-3	51*	1	-6
Cc1ccc2cc(C3C(C#N)=C(N)Oc4c3ccc3cccnc43)c(=O)[nH]c2c1 (stereo not drawn)	0	.	.	70*	-1	.
COc1ccc(-c2cc(C(F)(F)F)n3nc(C(=O)N4CCN(C(=O)c5ccco5)CC4)cc3n2)cc1	19	-7	4	55*	0	1
O=[N+]([O-])c1ccc(C=Nc2ccc(Cl)c([N+](=O)[O-])c2)s1	.	-42	-3	-18	4	4
CC1=C(C(=O)N(C)C)CC(CC(=O)NCCc2ccccn2)C(=O)N1CCCN1CCCC1=O (stereo not drawn)	.	-4	-5	6	-1	-2
Cc1[nH]c2ccccc2c1CC(=O)Nc1ccc(Nc2ccccc2)cc1	.	-15	-5	.	.	-1
O=C(NNc1c2ccccc2nc2ccccc12)c1ccccc1O	10	3	-4	14	5	6
O=C1N=c2ccccc2=C1c1sc(Nc2ccc(O)cc2)nc1O	-8	3	-11	-1	4	7.8*
CCc1ccc(-c2nc(CN3CCC(C(=O)NCCN(CC)c4ccccc4)CC3)c(C)o2)cc1	-29	5	-4	-18	-5	2
COC(=O)C[C@H]1CC[C@H]2[C@H](COc3ccc(NC(=O)Nc4ccccc4F)cc3C(=O)N2C)O1	.	-20	.	.	.	7.9*
CCOC(=O)C1(Cc2cccc(F)c2)CCN(C(=O)Cn2cnnn2)CC1	4	-6	12	2	2	0
C=CCN(CC#Cc1cccnc1)Cc1ccc(OC)cc1OC	.	-4	.	.	.	-2
COc1cc2nc(NCC3CCCO3)n3nc(-c4cccnc4)nc3c2cc1OC (stereo not drawn)	11	-1	-6	91*	-3	0
O=C1OCCN1C(=O)[C@H]1[C@H](c2ccc([N+](=O)[O-])cc2)C(c2cccc(Cl)c2)=NN1c1ccc(Br)cc1	-6	3	-7	51*	-1	-4
O=C(CSc1nnc(-c2ccc(O)cc2)n1Cc1ccco1)c1ccccc1	-3	-1	-4	2	-2	1
CSc1ccc(S(=O)(=O)NC2CC2)cc1	2	9	-6	3	0	-2
Nn1c(SCC(=O)NC2CCCCC2)nnc1-c1cc(-c2ccc(F)cc2)n[nH]1	.	5	.	.	.	-1
CCc1nnc(NC(=O)CSc2nnc(-c3ccc(NS(=O)(=O)c4ccccc4)cc3)o2)s1	3	4	-1	4	0	-1
COc1ccc(/C=C2\Cc3ccccc3C2=O)cc1OC	-11	-7	-9	13	7	6
